Source: PubChem BioAssay
The list is not random: actives were taken first. Their share in the collection is about 18%.
TDP1 inh: qHTS Assay for Inhibitors of Tyrosyl-DNA Phosphodiesterase (TDP1); Tyrosyl-DNA phosphodiesterase 1 (Homo sapiens), Q9NUW8; 350,000 compounds, 0.28% hits; recombinant TDP1, AlphaScreen DNA substrate cleavage; Potency, µM (highest dose often 130 µM), for inactives: at the top dose activity change, negative = inhibition, usual class: inhibitors; further: potency means the concentration at half of the fitted maximal effect; on the % scale 0 is the no-effect control and ±100 the full control effect; nearly all actives have a fitted effect of over 40% in size
Target sequence (Q9NUW8 whole entry, looked up): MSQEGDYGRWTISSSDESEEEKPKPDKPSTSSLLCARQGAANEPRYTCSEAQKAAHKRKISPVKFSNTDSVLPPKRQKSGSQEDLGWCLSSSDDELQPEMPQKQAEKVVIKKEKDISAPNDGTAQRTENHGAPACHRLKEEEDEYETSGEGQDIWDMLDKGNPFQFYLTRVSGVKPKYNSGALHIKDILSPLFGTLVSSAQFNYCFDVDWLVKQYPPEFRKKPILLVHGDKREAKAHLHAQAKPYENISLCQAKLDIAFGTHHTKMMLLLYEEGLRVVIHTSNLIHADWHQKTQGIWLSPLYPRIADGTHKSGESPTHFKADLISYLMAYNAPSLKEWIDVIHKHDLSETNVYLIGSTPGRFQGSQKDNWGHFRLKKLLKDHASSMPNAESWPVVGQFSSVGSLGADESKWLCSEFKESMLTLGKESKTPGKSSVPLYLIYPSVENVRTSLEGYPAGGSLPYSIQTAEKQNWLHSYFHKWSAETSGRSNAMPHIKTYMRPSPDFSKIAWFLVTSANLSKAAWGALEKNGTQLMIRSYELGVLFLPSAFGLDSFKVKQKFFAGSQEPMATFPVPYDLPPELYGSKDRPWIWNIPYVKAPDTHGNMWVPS
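AlphaScreen read-out: signal falls as enzyme removes the 3' tyrosine-FITC from a 5'-biotinylated DNA oligo (15 nM, 5 min, RT). Enzyme was E. coli-made recombinant Tdp1 at 1 nM, exposed to compound for 15 min beforehand; beads 10 ug/ml, 10 min.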
IL-1B inflam inh: qHTS for Inhibitors of Inflammasome Signaling: IL-1-beta AlphaLISA Primary Screen; THP-1 LPS/ATP IL-1B secretion, AlphaLISA, 16 h; active compounds read low; activity change, % at 57.5 µM; 360,000 compounds, 4.7% hits; in the data active means activity change below about -50%; inconclusive means mostly about -30% to -49%; further: on the % scale 0 is the no-effect control and ±100 the full control effect
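THP-1 cells pretreated 1 hr with compounds (up to 57.5 uM final), then stimulated with LPS (250 ng/mL final) plus ATP (1.25 mM final); secreted IL-1B measured by AlphaLISA after 16 hr, decreased signal indicating inhibition.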
HepG2 viability: qHTS for Inhibitors of TGF-b: Cytotox Counterscreen; 410,000 compounds, 0.76% hits; AID 588856, 2011; HepG2 CAGA-GFP viability, ATP luminescence, 18 h; Potency, µM (titrated, usually from 46.1 µM), for the others: at the highest dose activity change, negative = cytotoxicity, actives largely listed as cytotoxic; further: potency means the concentration at half of the fitted maximal effect
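CellTiter-Glo luminescence gave cytotoxicity after 18 hours at 37 degrees C. The cells were HepG2 CAGA-GFP in 1% FBS DMEM, stimulated with 500 pg/mL TGF-beta after compound addition. %Activity was normalised to no-cell wells (complete cell-killing) and DMSO (no toxicity), and curves were fitted and classified.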
TDP1 cell noCPT: qHTS for Inhibitors of human tyrosyl-DNA phosphodiesterase 1 (TDP1): qHTS in cells in absence of CPT | DT40 Tdp1-/- hTDP1 cells, no CPT, ATP luminescence, 48 h | Potency, µM (highest dose often 46.2 µM), for the others: at the top dose activity change, negative = growth inhibition, hits mostly inhibitors | 420,000 compounds, 15% hits; further: potency means the concentration at half of the fitted maximal effect; on the % scale 0 is the no-effect control and ±100 the full control effect; nearly all actives have a fitted effect of over 55% in size
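A cellular qHTS used chicken DT40 cells lacking endogenous Tdp1 but carrying stably transfected human TDP1. Compounds were applied without camptothecin, and cell growth kinetics were judged by ATP-dependent luminescence after ≥48 hr.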
DT40 TDP1 CPT: qHTS for Inhibitors of human tyrosyl-DNA phosphodiesterase 1 (TDP1): qHTS in cells in presence of CPT; chicken DT40 Tdp1-/-;hTDP1 cells + 20 nM CPT, ATP luminescence, 48 h; Potency, µM (top dose mostly 46.2 µM), inactives show at the highest dose activity change, negative = growth inhibition, most hits filed as inhibitors; 420,000 compounds, 12% hits; AID 686979, 2013; further: potency means the concentration at half of the fitted maximal effect; on the % scale 0 is the no-effect control and ±100 the full control effect; nearly all actives have a fitted effect of over 55% in size
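Cell growth measured by CellTiter-Glo luminescence after a minimum 48 h, 37 C compound exposure with 20 nM CPT in Tdp1-knockout DT40 cells stably expressing hTDP1, seeded 400/well; qHTS titration format.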
TGFb SMAD3 inh: qHTS for Inhibitors of TGF-b | HepG2 CAGA-GFP TGF-b/SMAD3 reporter, GFP fluorescence, 18 h; TGF-beta stimulated, 500 pg/mL final | Potency, µM (doses to about 46.1 µM), without a hit: at the highest dose activity, negative = inhibition, actives largely listed as inhibitors | 410,000 compounds, 1.2% hits | AID 588855, 2011; further: potency means the concentration at half of the fitted maximal effect; on the % scale 0 is the no-effect control and ±100 the full control effect; nearly all actives have a fitted effect of over 65% in size
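Inhibition was scored as loss of TGF-beta-induced (500 pg/mL final, 18 hours, 37 degrees C) GFP in HEPG2 cells carrying a CAGA-GFP reporter, in DMEM with 1% FBS. Well GFP was summed per cell; Activity was normalised to unstimulated and stimulated DMSO wells, then concentration-response fitting.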
Numbers without * were called inactive; ? = inconclusive; · = no result given; [ ] = dose if it differs, or a comment. Unless noted, the call rests on the fitted dose curve; in most records, active means well fitted curve in the direction sought with a large enough effect; inconclusive means small, poorly fitted or top-dose-only effect, or another doubt; inactive means no such curve, though single readings can be large; an effect the other way counts as inactive or inconclusive.

SMILES | TDP1 inh | IL-1B inflam inh | HepG2 viability | TDP1 cell noCPT | DT40 TDP1 CPT | TGFb SMAD3 inh
CSc1cc(-c2ccccc2)n(Cc2c(Cl)cccc2Cl)c(=O)c1C#N | 7% | 0 | -17% | 3.3µM* | 4.6µM* | -26%
CCOC(=O)[C@]12Cc3cc(Cl)ccc3[C@H]1N(Cc1ccccc1)C(=O)c1cc(OC)ccc12 | · | -113* | · | 5.8µM* | 4.6µM* | ·
CN1CCc2nc3sc(C#N)c(N)c3c(-c3cccs3)c2C1 | 7% | -8 | -1% | 21µM* | ? | -27%
c1cncc(CNc2cc(-c3ccc4c(c3)OCO4)ncn2)c1 | -10%[56.1 µM] | · | · | ? | 7% | ·
CCCCn1c(=O)c(C(=O)Nc2ccc(C)cn2)c(O)c2ccccc21 | · | 14 | 6% | 9.2µM* | 13µM* | -1%
CCC(C)(C)c1ccc(O)cc1 | 1% | 6 | -2% | ? | -14% | 11%
CNc1ccc(C(=O)CC(O)CCC(C)C2OC(=O)CC(O)CC(=O)CC(O)CC(O)CC(O)CC(O)CC3(O)CC(O)C(C(=O)OC)C(CC(O[C@@H]4O[C@H](C)[C@@H](O)[C@H](N)[C@@H]4O)/C=C/C=C/C=C/C=C/C=C/C=C/C=C/C2C)O3)cc1 (stereo partly specified) | · | · | · | -24% | 3% | ·
O=C1NC(=O)C(=CN2CCc3ccccc32)C(=O)N1 | -2% | -6 | -3% | -5% | ? | 14%
CC(C)C(NC(=O)C(C(C)C)N(C)C)C(=O)N(C)C(C(=O)N1CCCC1C(=O)N1CCCC1C(=O)NCc1ccccc1)C(C)C (stereo unspecified) | · | 33 | -20% | 0.052µM* | 0.033µM* | -64%
CC/C(=N\Nc1cccc2ccccc12)c1c(O)[nH]c(=O)[nH]c1=O | 11% | -11 | 9% | 5.8µM* | 5.2µM* | -14%
CN(C(=O)Cc1ccc(Cl)c(Cl)c1)C(CN1CCCC1)c1cccc(OCC(=O)O)c1 (stereo unspecified) | 14%[56.1 µM] | -18 | 3% | 4% | -21% | 6%
CC(O)(c1ccncc1)c1nc(-c2cccc(C(F)(F)F)c2)cs1 (stereo unspecified) | · | 2 | -23% | 21µM* | 23µM* | 6%
NCCCP(=O)(O)CC1CCCCC1 | -4% | · | · | -1% | 12% | ·
CCCCCCOc1ccc(CN2CCN(C)CC2)cc1 | 4% | ? | -47% | 18µM* | 18µM* | 39%
CC(Cc1ccccc1)NC(=O)c1ccc(N)cc1 (stereo unspecified) | · | -4 | 4% | -8% | 9% | -16%
Cc1oc(-c2ccccc2Cl)nc1CN1C(=O)CN=C(c2ccccc2)c2ccccc21 | 5% | ? | -12% | 21µM* | ? | 16µM*
COC(=O)C1=C(c2cccc(OCc3ccccc3)c2)C[C@@H]2CC[C@H]1N2C(=O)NC1CCN(Cc2ccccc2)CC1 | 5% | -63* | 13µM* | 6.5µM* | 6.5µM* | ?
ClC1=C(Cl)C(Cl)(C2(Cl)C(Cl)=C(Cl)C(Cl)=C2Cl)C(Cl)=C1Cl | -6% | · | · | · | · | ·
OC(c1ccc(Cl)cc1)(c1ccc(Cl)cc1)C(Cl)(Cl)Cl | 0% | · | · | · | · | ·
CN(C(=O)CNC(=O)OCc1ccccc1)c1ccc(Br)cc1C(=O)c1ccccc1Cl | 0% | -9 | -14% | 2.3µM* | 3.3µM* | ?
COc1ccc(-c2ccc(OC)c(OC)c2OC)cc1 | · | 36 | 1% | 5.2µM* | 15µM* | 1%
C[C@H](CCC(=O)O)[C@H]1CC[C@@H]2[C@H]3CC[C@H]4C[C@@H](O)CC[C@@]4(C)[C@H]3CC[C@]21C | 1%[56.1 µM] | · | · | · | · | ·
NS(=O)(=O)c1ccc(CCNc2nn3c(-c4ccc(F)c(Cl)c4)cnc3s2)cc1 | · | ? | -40% | 23µM* | 16µM* | -2%
CCc1cc2c(nc1CC)CCN(CC/C(C)=N/OC)C2 | 6%[21 µM] | · | · | · | · | ·
C[C@H]1C[C@H](C)C(=O)[C@@H]([C@H](O)CC2CC(=O)NC(=O)C2)C1 | -9%[56.1 µM] | · | · | 0.084µM* | 0.13µM* | ·
SMILES | TDP1 inh | IL-1B inflam inh | HepG2 viability | TDP1 cell noCPT | DT40 TDP1 CPT | TGFb SMAD3 inh
O=C(COc1ccccc1Cl)N1CCCC(N2CCN(c3ccc(F)cc3)CC2)C1 (stereo unspecified) | 6% | ? | -17% | ? | ? | -25%
COc1ccc(OCC(=O)N2CCN(Cc3cccc(OC)c3OC)CC2)cc1 | · | · | -11% | ? | ? | 3%
O=C1NC(=O)C(=Cc2ccccc2[N+](=O)[O-])C(=O)N1 | · | 13 | -4% | 16µM* | 15µM* | -3%
CC1(C)[C@H](C=C(Cl)Cl)[C@H]1C(=O)OCc1c(F)c(F)cc(F)c1F | · | · | · | -4% | 30% | ·
CC(C)C1C(=O)N2CCC[C@H]2[C@]2(O)O[C@](NC(=O)[C@@H]3C=C4c5cccc6[nH]cc(c56)C[C@H]4N(C)C3)(C(C)C)C(=O)N12 (stereo partly specified) | 12% | · | · | ? | ? | ·
O=C(COc1ccc2ccccc2c1)N1CCN(CC2CC3C=CC2C3)CC1 (stereo unspecified) | -7% | -14 | -31% | 18µM* | 18µM* | ?
CCOC(=O)c1cccc(NC2c3ccccc3C(=O)N2Cc2ccco2)c1 (stereo unspecified) | 8% | 0 | -19% | 6.5µM* | 12µM* | -23%
CC[C@@H]1[C@@H]2C[C@H]3[C@H]4N(C)c5ccccc5[C@@]45C[C@@H]([C@@H]2[C@@H]5O)N3[C@H]1O | 14%[21 µM] | · | · | · | · | ·
CC1=CC(=O)C2=C(C)C[C@H](O)[C@@H]3[C@H](OC(=O)[C@H]3C)[C@@H]12 | · | -79* | 0% | 16% | 6% | ?
Clc1ccc(C2CC3CCC2N3)cn1 (stereo unspecified) | ? | · | · | -2% | -10% | ·
Cc1oc(-c2cccc(Cl)c2)nc1CN1CCC(C(=O)NCCCN2CCN(c3ccc(F)cc3)CC2)CC1 | 6% | · | -10% | 2.9µM* | 4.6µM* | ?
N[C@@H](Cn1cc(I)c(=O)[nH]c1=O)C(=O)O | -12%[56.1 µM] | · | · | -4% | 9% | ·
Cc1ccc2c(c1)c(C1=c3ccccc3=NC1=O)c(O)n2C | · | -15 | -16% | 2.1µM* | 4.6µM* | -18%
Cc1ccc(-n2nc3c(N4CCC(C(=O)NCc5ccccc5Cl)CC4)nnc(C)c3c2C)cc1 | 3% | · | -18% | 5.8µM* | 15µM* | ?
c1ccc(CN2Cc3ccccc3-n3nncc3C2)cc1 | · | 13 | -5% | ? | -5% | -9%
